In assay [1] the test system is Plasmodium falciparum Sir2 (PF13_0152, Sir2A). The assay can be described thus: Plasmodium falciparum Sir2A binding compounds – biochemical, small-molecule microarray, 635 nm fluorescence, primary screen (AID 1098).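 Further: score merges spot fluorescence intensity with its signal-to-noise ratio.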 The note with it: fluorescence 635 nm, higher = more signal.
A short description of assay [2]: probe aDKK1 binding to arrayed compounds – biochemical, biotinylated probe, 635/667 nm fluorescence, primary screen (AID 1099).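 Further: score merges 667nm spot fluorescence with signal to noise across triplicate slides.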 The note with it: small-molecule microarray, higher = more signal.
Assay [3] in a line: probe aCHRDL2 binding to arrayed compounds – biochemical, biotinylated probe, 635/667 nm fluorescence, primary screen (AID 1100). The note with it: small-molecule microarray, higher = more signal.
The nature of assay [4]: change in splice reporter luminescence, either direction, cell-based, HEK293, spliceosome inhibition project, primary screen (AID 1101).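 Further: HEK293 cells carrying a splicing-competent luciferase reporter gene; test concentration not given here.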 The note with it: HEK293 splicing luciferase reporter, 24 h, higher = more signal, called active from +8 up or from −8 down.
Assay [5] addresses Fibroblast growth factor 10 (Homo sapiens) (UniProt O15520). The assay can be described thus: compounds binding fibroblast growth factor 10 – biochemical, small-molecule microarray, 635 nm fluorescence, primary screen (AID 1102). The note with it: FGF10 binding, fluorescence 635 nm, higher = more signal.
The test system of assay [6] is glycogen synthase kinase-3 (GSK3A per assay name; protocol says GSK3B). In words: compounds binding glycogen synthase kinase-3 – biochemical, small-molecule microarray, 635 nm fluorescence, GSK3A, primary screen (AID 1103). Further: the record names both GSK3A and GSK3B. The note with it: fluorescence 635 nm, higher = more signal.
Assay [7] has as its target Epidermal growth factor receptor (Homo sapiens) (UniProt P00533). The assay can be described thus: compounds binding epidermal growth factor receptor – biochemical, small-molecule microarray, 635 nm fluorescence, primary screen (AID 1104).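 Further: score merges 667 nm emission intensity with spot signal to noise over triplicate slides.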 The note with it: EGFR binding, higher = more signal.
Assay [8] addresses Follistatin-related protein 3 (Homo sapiens) (UniProt O95633). The assay can be described thus: compounds binding follistatin-related protein 3 – biochemical, small-molecule microarray, 635 nm fluorescence, primary screen (AID 1105).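 Further: score merges emission near 667 nm and signal to noise per printed spot across three slides.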 The note with it: FSTL3 binding, higher = more signal.
For assay [9], the target named is Dickkopf-related protein 1 (Homo sapiens) (UniProt O94907). The assay can be described thus: small molecules binding DKK1 protein – biochemical, small-molecule microarray, 635 nm fluorescence scan, primary screen (AID 1106).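 Further: score merges emission near 667 nm with signal to noise over three replicate slides.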 The note with it: higher = more signal.
Dickkopf-related protein 1 (Homo sapiens), sequence (O94907 whole entry, looked up): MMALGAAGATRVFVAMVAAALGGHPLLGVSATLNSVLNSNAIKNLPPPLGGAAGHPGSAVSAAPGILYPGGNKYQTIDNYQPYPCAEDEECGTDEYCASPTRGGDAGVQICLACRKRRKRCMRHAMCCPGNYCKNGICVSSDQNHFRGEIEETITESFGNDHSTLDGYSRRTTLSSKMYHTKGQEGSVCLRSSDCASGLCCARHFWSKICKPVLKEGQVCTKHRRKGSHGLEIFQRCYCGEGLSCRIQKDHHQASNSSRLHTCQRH
Assay [10] deals with Inhibin beta A chain (activin A). The assay can be described thus: small molecules binding activin A – biochemical, small-molecule microarray, 635 nm fluorescence scan, primary screen (AID 1107).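 Further: mouse activin A protein probed at 4.33 µg/mL on printed slides; score merges bound-protein fluorescence near 667 nm with spot signal-to-noise.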 The note with it: INHBA, higher = more signal.
Assay [11] has as its system Human papillomavirus type 1a protein E7 (residues 44-93). The assay can be described thus: small molecules binding HPV E7 44-93 – biochemical, small-molecule microarray, residues 44-93, 635 nm fluorescence, primary screen (AID 1108).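 Further: E7 fragment applied at 1 µg/mL in TBST for 1 h at 4 C; score combines spot fluorescence with its signal to noise ratio.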 The note with it: fluorescence 635 nm, higher = more signal.
Assay [12] can be described thus: hepatitis C replication reporter changes, two-sided – Huh7 cells, luciferase reporter, HCV replication inhibitor project, primary screen (AID 1109).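 Further: huh7 hepatoma cells harbouring a luciferase neomycin HCV replicon reporter; luciferase luminescence as measure of HCV replicon replication; test concentration not given here.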 The note with it: Huh7 HCV replicon luciferase reporter, 48 h; higher = more signal. (A reporter such as luciferase makes a cellular process visible.)
In assay [13] the target is Left-right determination factor 2 (Homo sapiens) (UniProt O00292). In words: small molecules binding LEFTY2 protein – biochemical, small-molecule microarray, 635 nm fluorescence scan, primary screen (AID 1110). The note with it: higher = more signal.
Left-right determination factor 2 (Homo sapiens), sequence (O00292 whole entry, looked up): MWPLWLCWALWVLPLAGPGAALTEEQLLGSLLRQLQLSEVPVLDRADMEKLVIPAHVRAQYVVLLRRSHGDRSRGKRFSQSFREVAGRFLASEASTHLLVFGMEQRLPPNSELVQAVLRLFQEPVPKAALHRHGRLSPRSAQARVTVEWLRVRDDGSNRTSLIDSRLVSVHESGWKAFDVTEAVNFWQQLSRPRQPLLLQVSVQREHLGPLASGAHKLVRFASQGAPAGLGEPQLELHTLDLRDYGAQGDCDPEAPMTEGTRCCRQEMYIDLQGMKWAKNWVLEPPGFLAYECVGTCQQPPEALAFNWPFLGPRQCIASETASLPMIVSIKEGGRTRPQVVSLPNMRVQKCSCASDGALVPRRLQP
Assay [14] addresses Calmodulin-1 (Homo sapiens) (UniProt P0DP23). The assay can be described thus: small molecules binding calmodulin-1 with EGTA – biochemical, small-molecule microarray, Cy5-labelled CALM1, profiling panel (AID 1111).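 Further: labelled calmodulin applied in Tris saline Tween buffer holding calcium plus EGTA and DTT.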 The note with it: Cy5-CALM1 binding fluorescence, higher = more signal.
Assay [15] shares this target. The assay can be described thus: small molecules binding Ca-loaded calmodulin-1 – biochemical, small-molecule microarray, Cy5-labelled CALM1, plus calcium, artefact control for SMM control-protein annotation, profiling panel (AID 1112).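 Further: score merges spot fluorescence with signal to noise from triplicate slides.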 The note with it: Cy5-CALM1 binding fluorescence, higher = more signal.
Assay [16] in a line: probe aWnt5a binding to arrayed compounds – biochemical, biotinylated probe, 635/667 nm fluorescence, primary screen (AID 1113).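 Further: score merges 667 nm fluorescence intensity with signal-to-noise per printed feature.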 The note with it: small-molecule microarray, higher = more signal.
Assay [17] is described as follows: probe aShh binding to arrayed compounds – biochemical, biotinylated probe, 635/667 nm fluorescence, primary screen (AID 1114).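 Further: probe is biotin-labelled aShh protein from a stem cell growth factor screen; measures binding of labelled protein to compounds printed on the slide; score merges feature fluorescence at 667 nm with signal-to-noise.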 The note with it: small-molecule microarray, higher = more signal.
Assay [18] can be described thus: probe aNog binding to arrayed compounds – biochemical, biotinylated probe, 635/667 nm fluorescence, primary screen (AID 1115).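 Further: probe is biotinylated aNog protein used at 0.15 µg/mL for 1 h at 4 C; z-score combines 667 nm fluorescence of each spot with its signal to noise.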 The note with it: small-molecule microarray, higher = more signal.
The target in assay [19] is Torsin-1A-interacting protein 1 (Homo sapiens) (UniProt Q5JTV8). In words: compound microarray binding of lysate hLAP1 – cell lysate, small-molecule microarray, COS7 lysate, 635/667 nm fluorescence, primary screen (AID 1116). The note with it: 635 nm fluorescence, higher = more signal.
Torsin-1A-interacting protein 1 (Homo sapiens), sequence (Q5JTV8 whole entry, looked up): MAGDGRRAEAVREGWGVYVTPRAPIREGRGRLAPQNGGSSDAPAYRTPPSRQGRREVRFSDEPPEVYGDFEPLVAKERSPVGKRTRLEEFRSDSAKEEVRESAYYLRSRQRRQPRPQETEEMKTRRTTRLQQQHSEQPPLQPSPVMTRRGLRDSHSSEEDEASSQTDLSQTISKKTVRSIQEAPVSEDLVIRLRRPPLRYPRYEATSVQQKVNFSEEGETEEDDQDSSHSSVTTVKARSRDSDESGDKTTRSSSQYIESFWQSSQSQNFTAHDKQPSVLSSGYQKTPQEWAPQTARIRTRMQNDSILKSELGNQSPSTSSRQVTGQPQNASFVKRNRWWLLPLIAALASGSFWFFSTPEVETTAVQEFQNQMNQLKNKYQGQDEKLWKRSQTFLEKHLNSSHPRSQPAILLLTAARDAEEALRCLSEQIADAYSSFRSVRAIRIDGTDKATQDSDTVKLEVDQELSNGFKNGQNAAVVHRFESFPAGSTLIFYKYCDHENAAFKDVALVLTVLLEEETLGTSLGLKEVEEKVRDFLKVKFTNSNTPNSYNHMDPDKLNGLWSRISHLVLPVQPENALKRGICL
In assay [20] the target is Alpha-bungarotoxin (Bungarus multicinctus) (UniProt P60615). The assay can be described thus: compounds binding labelled alpha-BTX control protein – biochemical, small-molecule microarray, Alexa647 label, 635/667 nm fluorescence, artefact control for SMM control protein annotation, profiling panel (AID 1117). The note with it: alpha-BTX-A647 binding fluorescence, higher = more signal.
Alpha-bungarotoxin (Bungarus multicinctus), sequence (P60615 whole entry, looked up): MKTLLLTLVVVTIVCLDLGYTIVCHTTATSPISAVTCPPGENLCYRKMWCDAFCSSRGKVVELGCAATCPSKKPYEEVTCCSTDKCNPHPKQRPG

Active and inactive are the calls of the source.

Epidermal growth factor receptor (Homo sapiens), sequence (P00533 whole entry, looked up): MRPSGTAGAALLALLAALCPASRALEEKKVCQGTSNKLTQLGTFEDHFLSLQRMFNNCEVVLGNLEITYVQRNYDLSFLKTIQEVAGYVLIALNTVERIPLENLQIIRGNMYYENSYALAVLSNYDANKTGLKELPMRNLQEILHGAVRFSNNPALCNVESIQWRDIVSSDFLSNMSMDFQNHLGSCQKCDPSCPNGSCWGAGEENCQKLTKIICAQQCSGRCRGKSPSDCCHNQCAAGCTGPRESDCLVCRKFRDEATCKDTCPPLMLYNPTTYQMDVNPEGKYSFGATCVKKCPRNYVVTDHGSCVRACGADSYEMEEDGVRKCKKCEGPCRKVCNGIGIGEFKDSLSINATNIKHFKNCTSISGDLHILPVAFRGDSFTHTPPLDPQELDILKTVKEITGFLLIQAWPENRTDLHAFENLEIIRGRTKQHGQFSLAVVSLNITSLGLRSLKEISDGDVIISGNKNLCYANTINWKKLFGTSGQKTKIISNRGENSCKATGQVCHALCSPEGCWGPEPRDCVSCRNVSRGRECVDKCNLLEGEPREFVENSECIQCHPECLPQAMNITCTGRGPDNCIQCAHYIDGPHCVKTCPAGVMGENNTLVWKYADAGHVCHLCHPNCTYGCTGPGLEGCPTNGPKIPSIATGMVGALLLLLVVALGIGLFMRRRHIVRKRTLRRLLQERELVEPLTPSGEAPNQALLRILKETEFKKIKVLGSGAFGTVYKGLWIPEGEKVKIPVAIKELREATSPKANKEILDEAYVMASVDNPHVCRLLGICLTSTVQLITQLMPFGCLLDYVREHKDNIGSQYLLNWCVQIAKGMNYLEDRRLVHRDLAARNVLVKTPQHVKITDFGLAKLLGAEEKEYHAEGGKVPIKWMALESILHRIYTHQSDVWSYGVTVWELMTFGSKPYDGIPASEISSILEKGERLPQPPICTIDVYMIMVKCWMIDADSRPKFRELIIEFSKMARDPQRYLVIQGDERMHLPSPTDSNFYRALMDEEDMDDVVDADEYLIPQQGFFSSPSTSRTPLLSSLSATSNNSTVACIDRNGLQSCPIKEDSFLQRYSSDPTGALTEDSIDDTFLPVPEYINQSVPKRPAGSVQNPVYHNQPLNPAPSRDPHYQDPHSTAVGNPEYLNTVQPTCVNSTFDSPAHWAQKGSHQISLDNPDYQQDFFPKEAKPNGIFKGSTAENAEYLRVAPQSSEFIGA
Follistatin-related protein 3 (Homo sapiens), sequence (O95633 whole entry, looked up): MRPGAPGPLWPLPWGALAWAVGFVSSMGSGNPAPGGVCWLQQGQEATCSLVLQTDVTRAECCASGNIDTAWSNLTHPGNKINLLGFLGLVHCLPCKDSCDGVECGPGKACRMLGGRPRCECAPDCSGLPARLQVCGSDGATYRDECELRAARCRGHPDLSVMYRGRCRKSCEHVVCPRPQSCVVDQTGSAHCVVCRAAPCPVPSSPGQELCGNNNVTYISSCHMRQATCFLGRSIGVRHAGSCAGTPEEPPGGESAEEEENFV
Fibroblast growth factor 10 (Homo sapiens), sequence (O15520 whole entry, looked up): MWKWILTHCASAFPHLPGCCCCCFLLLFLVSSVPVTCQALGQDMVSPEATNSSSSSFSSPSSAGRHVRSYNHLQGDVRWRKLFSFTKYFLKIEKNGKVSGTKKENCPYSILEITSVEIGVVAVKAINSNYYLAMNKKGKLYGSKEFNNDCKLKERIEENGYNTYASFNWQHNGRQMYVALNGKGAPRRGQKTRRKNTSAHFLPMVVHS

`O=C(NCc1ccccc1)c1ccc(Br)cc1[N+](=O)[O-]`: the composite z-score in assay [1] is 0.333; in assay [2], -0.261; in assay [3] it was -0.47; in assay [5], 0.39; in assay [6], 0.215; in assay [7], 0.425. The composite z-score in assay [8] is 0.494; in assay [9] it was 0.346; in assay [10], 0.31; in assay [11] it was -0.0303; in assay [13], 0.61; in [14], 0.216. The composite z-score in [15] was 0.321; in assay [16], -0.0462; in [17], -0.141; in assay [18], -0.318; in assay [19] it was 0.0817; in assay [20] it was 1.29. Further, the figures for the z-score in assay [4] and in assay [12] were 0.628 (inactive) and -0.3, respectively.
In the case of `CO[C@H]1COC(=O)CC=C[C@H](C)[C@@H](OC)COC(=O)[C@H](Cc2ccccc2)NC(=O)CC=C[C@@H]1C`, the composite z-score was 1.49 in assay [1]; -1.1 in [2]; -1.86 in [3]; -0.0885 in [5]; 0.344 in assay [6]; 0.514 in assay [7]. For the same compound, the composite z-score is 1.22 in [8]; 1.96 in assay [9]; 1.72 in assay [10]; -1.64 in [11]; 1.12 in assay [13]; -1.67 in assay [14]. Besides, the composite z-score is -3.12 in assay [15]; -0.144 in assay [16]; -0.11 in [17]; -0.537 in assay [18]; -0.272 in assay [19]; -1.24 in [20]. Further, the z-score in assay [4] is -1.34 (inactive); in assay [12], -0.74.
As for `CC(C)N1CC=CC23O[C@@H]4/C=C\CCCOC(=O)C4[C@H]2C(=O)N(CCCCCO)[C@@H]3C1=O` (stereo not given in full), the composite z-score in [1] is 0.21; in assay [2], -0.195; in assay [3], 0.632; in assay [5] it was -0.655; in assay [6], -1.42; in [7] it was -1.97. The composite z-score in assay [8] was -1.04; in assay [9] it was -1.09; in [10], 0.213; in [11] it was -1.46; in assay [13] it was -1.86; in [14], -2.24. Further, the composite z-score in assay [15] is -0.226; in assay [16], -0.176; in assay [17] it was -0.179; in assay [18], 0.0403; in [19], -1.04; in assay [20], -2.08. The figures for the z-score in assay [4] and in assay [12] were 0.0946 (inactive) and 0.0844, respectively.
Consider `CC(c1ccccc1)C(O)C1C=CC2C(=O)N(C)C(=O)C2N1N(c1ccccc1)c1ccccc1` (stereo not given), for which the composite z-score in assay [1] was 0.0872; in assay [2] it was 1.01; in assay [3], 1.2; in assay [5] it was 0.234; in [6] it was 0.187; in assay [7], -0.451. The composite z-score was 0.0656 in assay [8]; -0.623 in [9]; 1.41 in assay [10]; -0.304 in assay [11]; -0.789 in assay [13]; 1.08 in [14]. Also, the composite z-score in assay [15] was 0.723; in assay [16], -0.0057; in assay [17] it was 0.809; in [18] it was 0.332; in assay [19], 0.765; in [20] it was -0.212. The z-score in assay [4] is 1.05 (inactive); in assay [12], 0.37.
Take `COCCCNC(=O)[C@@]1(Sc2ccc(C)cc2)CC(=O)N(Cc2cc(C(F)(F)F)cc(C(F)(F)F)c2)[C@@H]1c1ccc(CO)cc1I`: the composite z-score in [1] was 1.84; in [2], 0.46; in assay [3] it was 1.19; in [5], -0.511; in [6], -1.14; in assay [7] it was -1.34. The composite z-score in [8] was -1.58; in assay [9] it was -1.79; in assay [10], 0.142; in [11] it was -0.975; in assay [13], -1.28; in assay [14] it was -0.0999. Besides, the composite z-score is 1.14 in assay [15]; -0.147 in [16]; 0.267 in [17]; 0.942 in assay [18]; 0.339 in assay [19]; -0.489 in [20]. In addition, the z-score in assay [4] is -1.26 (inactive); in assay [12], -1.22.
